From PubChem BioAssay (NCI)
Compounds without any hit were thinned out: in the full panel of roughly 83,000, 20% have a hit.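 96-well plates, one dose, 48 hours. Percent growth reported; active if below 10.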 Values without a mark were called inactive. Active and inactive are the calls of the source.

Assays:
Experiment in all cases: NCI-60 one-dose screen, 48 h (100 = growth as untreated, 0 = no growth, -100 = all killed)
Details in all cases: 10 µM unless noted
NCI-H23 lung = tested on: NCI-H23 lung
NCI-H226 lung = tested on: NCI-H226 lung
NCI-H322M lung = tested on: NCI-H322M lung
HOP-62 NSCLC = tested on: HOP-62 NSCLC
NCI-H460 lung = tested on: NCI-H460 lung
NCI-H522 lung = tested on: NCI-H522 lung
A549/ATCC NSCLC = tested on: A549/ATCC NSCLC
786-0 renal = tested on: 786-0 renal
COLO 205 colon = tested on: COLO 205 colon
HOP-92 NSCLC = tested on: HOP-92 NSCLC

| Structure (SMILES) | growth (NCI-H23 lung) | growth (NCI-H226 lung) | growth (NCI-H322M lung) | growth (HOP-62 NSCLC) | growth (NCI-H460 lung) | growth (NCI-H522 lung) | growth (A549/ATCC NSCLC) | growth (786-0 renal) | growth (COLO 205 colon) | growth (HOP-92 NSCLC) |
| --- | --- | --- | --- | --- | --- | --- | --- | --- | --- | --- |
| O=C(O)c1cn(C2CC2)c2cc(N3CCN(C(=O)CSc4nnc(-c5ccc(Cl)cc5)n4-c4ccccc4)CC3)c(F)cc2c1=O | 96.2% | 98.8% | 110% | 80.7% | 104% | 72.7% | 94.3% | 104% | 109% |  |
| COc1ccc2nc(-c3ccc(OC)c(OC)c3)cc(-c3nnc(SCC(=O)Nc4ccc(C(C)=O)cc4)o3)c2c1 | 104% | 96.9% | 103% | 107% | 105% | 88.3% | 94% | 101% | 116% |  |
| COC(=O)c1ccc2c(c1)NC(=O)[C@@H]1CCCN21 | 88.6% | 98.5% | 99.3% | 85.7% | 106% | 70% | 98.2% | 97.8% | 108% |  |
| COC(=O)c1nc(-c2ccccc2)oc1S(=O)(=O)n1nc(C)cc1N | 92.1% | 110% | 91.8% | 97% | 96.9% | -25.8% (active) | 94.9% | 80.6% | -63.9% (active) |  |
| CC(=O)Nc1ccc2c(c1)Cc1cc(F)ccc1-2 | 90.8% | 99.2% | 86.9% | 84.8% | 106% | 73.7% | 92.5% | 98% | 124% |  |
| O=C(CN1N=C(c2ccc(F)cc2)CCC1=O)Nc1nccs1 | 103% | 110% | 100% | 98.9% | 97.7% | 83.2% | 77.8% | 103% | 113% |  |
| O=C(/C(=C/c1ccc([N+](=O)[O-])cc1)SCc1ccc(Cl)cc1)c1ccc(F)cc1 | 57% | 66.7% | 100% | 68.7% | 83.1% | -1.33% (active) | 80.5% | 76.9% | 48.3% |  |
| N#Cc1ccc(N2Cc3cc(Cl)ccc3OC3=C2C(=O)N(Cc2ccccc2)C3=O)cc1 |  | 100% | 96.3% | 59% | 34.7% | -57.2% (active) | 66.3% | -82.4% (active) | -69.2% (active) | -63.8% (active) |
| C=C1C(=O)O[C@H]2[C@H]1CC/C(COC(=O)c1cccnc1)=C\CC[C@@]1(C)O[C@@H]21 | 79% | 78.5% | 104% | 85.2% | 84.8% | 28.7% | 80.1% | 63.8% | 52.9% |  |
| C#C[C@@]1(O)[C@@H](CO)O[C@@H](n2cnc3c(-c4ccccc4)ncnc32)[C@@H]1O | 101% | 104% | 104% | 110% | 112% | 94.8% | 94.1% | 98.8% | 109% |  |
| COc1cc(-c2cn(-c3ccc(Cl)c(Cl)c3)c(=O)[nH]2)cc(OC)c1OC | 92.4% | 93.1% | 69.7% | -1.73% (active) | 96.7% | 74.5% | 89.7% | 14.4% | 105% |  |
| O=C1CS/C(=N/c2nnc(-c3ccc(O)cc3)s2)N1 | 90% | 105% | 110% | 83.7% | 107% | 88.6% | 89.9% | 95% | 97.7% |  |
| O=C(C[n+]1cccc2cc(Cl)ccc21)c1ccc2c(c1)CCCC2 | 8.05% (active) | 39% | 61.6% | 36.2% | 19.8% | -3.94% (active) | 34.5% | 80.4% | 2.8% (active) |  |
| Cn1c2ccccc2c2c(OC(=O)c3ccccc3)c3c(nc21)-c1ccccc1C3 | 86.1% | 100% | 92.9% | 73.1% | 105% | 58.2% | 93.1% | 96.9% | 121% |  |
| COc1c(O)cc2oc3cc(O[C@@H]4OC(C)[C@@H](O)[C@H](O)C4O)c(CC=C(C)C)c(O)c3c(=O)c2c1CC=C(C)C (stereo partly drawn) | 89.4% | 90.1% | 107% | 110% | 90.5% | 68.5% | 80% | 101% | 114% |  |
| O=C1CCc2ccccc2N1 | 99.4% | 104% | 87.9% | 102% | 110% | 101% | 101% | 101% | 97.1% |  |
| CCOCc1cc(C(C)(C)C)ccc1O | 103% | 97.4% | 106% | 95.2% | 103% | 77.9% | 90.4% | 97.6% | 114% |  |
| CCCCCCN1C(=O)CN=C1Nc1ccc2cc3ccc(NC4=NCC(=O)N4CCCCCC)cc3nc2c1 | 64.8% | 81.7% | 79.7% | 82.4% | 57.5% | -9.83% (active) | 74.5% | 36.1% | 40.3% |  |
| Cc1nc2sc(C(=O)Nc3cccc(Cl)c3C)c(N)c2cc1C(C)O (stereo not drawn) | 32.6% | 95.8% | 55.6% | 25.5% | 11.1% | -24.9% (active) | 24.7% | 35.6% | -4.18% (active) |  |
| Cc1ccn2c3c(c(C(=O)O)c2c1)C(=O)c1ccccc1C3=O | 2.03% (active) | 114% | 6.55% (active) | 45.5% | -22.4% (active) | 82.5% | -39.6% (active) | 84.2% | 42.1% |  |
| COc1cc(NCC(=O)Nc2cc(Nc3cccc(C(F)(F)F)c3)ncn2)c(Cl)c(OC)c1Cl | 91.9% | 94.9% | 101% | 87.6% | 103% | 67.8% | 81.2% | 97.2% | 104% |  |
| COc1cc(/C=N/Nc2nc(-c3ccc(F)cc3)c(C#N)c(N3CCOCC3)n2)ccc1O | 108% | 97.8% | 97.4% | 104% | 102% | 99.3% | 89.6% | 82% | 101% |  |
| C#C[C@@]1(O)[C@@H](CO)O[C@@H](n2ccc3c(N)ncnc32)[C@@H]1O | -20.7% (active) | -54.4% (active) | 14.5% | 4.56% (active) | 0.612% (active) | -18.4% (active) | -19.4% (active) | 4.14% (active) | -55.2% (active) |  |
| COc1cccc(NC(=O)Nc2ccc(Oc3ncnc4[nH]c(C)c(C)c34)cc2)c1 |  | 105% | 105% | 97.5% | 61.3% | 57.8% | 79.7% | 109% | 102% | 110% |
| CCOC(=O)NC(Cc1ccccc1)c1ccccc1 (stereo not drawn) | 98.4% | 98.8% | 114% | 99.6% | 111% | 87.1% | 99.1% | 96.6% | 105% |  |
| COc1ccc2c(c1)/C(=C1\S/C(=N/c3nnc(C)s3)NC1=O)C(=O)N2Cc1ccc(Cl)cc1 | 34.5% | 56.5% | 49.9% | 66.8% | 8.75% (active) | 45.8% | 36.2% | 49.2% | 79.9% |  |
| Cc1nccc2c3ccc(OCc4cn(-c5ccc(Br)cc5)nn4)cc3n(CC(C)C)c12 | 40.1% | 58.1% | 90.6% | 65.8% | 44.3% | 26.5% | 41.1% | 28.5% | 15.1% |  |
